This note sets out measurements from PubChem BioAssay AID720 (The Scripps Research Institute Molecular Screening Center, 2007).

Screen size: about 97,000 compounds; about 140 (0.14%) were called active. The list comes from a sample in which actives are over-represented; it also holds similar structures and randomly drawn compounds. Unmarked numbers belong to inactive results.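 The calls were made as follows: active = inhibition above the screen-wide mean inhibition plus 3 SD (cut at about 15% in these data); inactive = the rest.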

For this test, the target named is Ephrin type-B receptor 4 (Homo sapiens) (UniProt P54760). In words: EphB4-ephrin-B2 interaction antagonists, primary screen, biochemical, TNYL-RAW peptide probe, fluorescence polarization (AID 720).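 Also: 0% = DMSO wells and 100% = excess unlabeled TNYL-RAW peptide.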 As to conditions: EphB4 LBD / TNYL-RAW-Alexa532 peptide, at 7 µM, stronger effect = higher value. (In fluorescence polarisation assays a small probe gives low polarisation when free and higher when bound to something large.)
Sequence of Ephrin type-B receptor 4 (Homo sapiens) (P54760 whole entry, looked up, the tested form may be a part): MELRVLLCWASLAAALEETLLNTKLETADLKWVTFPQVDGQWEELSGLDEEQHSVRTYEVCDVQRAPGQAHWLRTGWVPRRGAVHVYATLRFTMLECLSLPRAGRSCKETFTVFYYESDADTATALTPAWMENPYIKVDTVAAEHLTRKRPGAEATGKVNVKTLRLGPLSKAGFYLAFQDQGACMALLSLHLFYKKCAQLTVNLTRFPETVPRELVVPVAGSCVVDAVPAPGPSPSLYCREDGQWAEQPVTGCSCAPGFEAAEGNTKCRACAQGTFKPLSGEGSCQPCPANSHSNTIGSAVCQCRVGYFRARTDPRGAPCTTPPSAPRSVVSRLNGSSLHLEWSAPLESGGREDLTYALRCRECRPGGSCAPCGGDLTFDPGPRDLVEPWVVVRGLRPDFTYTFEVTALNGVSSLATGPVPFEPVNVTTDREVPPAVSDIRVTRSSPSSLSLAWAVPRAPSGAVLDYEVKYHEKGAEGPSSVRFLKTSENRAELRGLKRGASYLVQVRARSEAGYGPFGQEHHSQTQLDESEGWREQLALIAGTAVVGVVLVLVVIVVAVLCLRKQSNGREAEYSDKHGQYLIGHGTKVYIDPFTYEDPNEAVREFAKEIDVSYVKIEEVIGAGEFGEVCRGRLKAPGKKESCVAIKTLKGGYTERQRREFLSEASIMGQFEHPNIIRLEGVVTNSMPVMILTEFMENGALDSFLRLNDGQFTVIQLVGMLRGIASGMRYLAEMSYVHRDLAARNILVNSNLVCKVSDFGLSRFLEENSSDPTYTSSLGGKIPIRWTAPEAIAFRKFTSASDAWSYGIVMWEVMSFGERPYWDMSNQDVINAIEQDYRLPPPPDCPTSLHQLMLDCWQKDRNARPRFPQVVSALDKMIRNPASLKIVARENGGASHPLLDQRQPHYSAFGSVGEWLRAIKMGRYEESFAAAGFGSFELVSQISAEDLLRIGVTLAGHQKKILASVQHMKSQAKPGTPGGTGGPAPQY
As for `O=C(N/N=C\c1ccc(-c2ccc(Cl)c(Cl)c2)o1)C(=O)N1CCCC1`, the inhibition (usually the change of the read-out against control, counted positive when it falls) is -0.37%.
`CCOc1cc2[nH]c(=O)n(CCC(=O)NCc3ccc(OC)cc3)c(=O)c2cc1OCC`: the inhibition was 7.75%.
For `C=CCN1C(=O)C(Cc2cccc(Cl)c2)S/C1=N/N=C/c1ccco1` (stereo not given), the inhibition was 2.87%.
For the compound `O=C(Nc1cccn(Cc2c(Cl)cccc2Cl)c1=O)c1ccc(Cl)cc1`, the inhibition was 4.57%.
`COc1cccc2c1OCC1COc3c(c(=O)n(C)c(=O)n3C)C21` (stereo not given): the inhibition was 5.25%.
As for `COc1cccc(C(=O)NNC(=O)c2ccccc2Br)c1`, the inhibition is -7.4%.
`CCCCCCC12CCC(C(=O)O)(CC1)CC2`: the inhibition was -4.95%.
For `O=C1CSC(c2ccc(Cl)cc2)N1` (stereo not given) the value was -6.27%; for `O=S(=O)(c1ccc(Br)cc1)n1ccc2ccccc21`, 6.94%.
For the compound `O=C(Cn1ccc([N+](=O)[O-])n1)NCc1cccs1`, the inhibition was -8.7%.
`Oc1ccc(/C=N/NC2=NCCCCC2)c(O)c1`: the inhibition is 2.04%.
Take `O=C(COC(=O)c1n[nH]c2ccccc12)NCc1ccccc1`: the inhibition was 1.83%.
For `S=C(NCCC1=CCCCC1)Nc1ccccc1`, the inhibition is 4.71%.
For `O=S(=O)(Cc1cc(Sc2ccccc2)nc(-c2ccccc2)n1)c1ccccc1` the value was -3.64%; for `NC(=O)C1(N2CCCCC2)CCN(C(=S)Nc2ccc(Cl)cc2)CC1`, -1.72%.
`S=c1[nH]nc(CSCc2ccc(Cl)cc2Cl)n1-c1ccccc1`: the inhibition was 8.29%.
For `CCC(=O)Nc1ccc(C(=O)Nc2cc(C)on2)cc1` the value was 3.48%.
Regarding `CCc1nn(-c2cc(Oc3cccc4ccccc34)nc(-c3ccccc3)n2)c(N)c1C#N`, the inhibition was -9.42%.
Consider `CCOc1cc(N2CCOCC2)c(OCC)cc1NC(=O)COC(=O)[C@H](Cc1c[nH]c2ccccc12)NC(C)=O`, for which the inhibition was 5.55%.
With `COCCn1c(SCc2nc3cc(OC)c(OC)cc3c(=O)[nH]2)nnc1-c1ccncc1`, the inhibition is 5.33%.
Under `O=[N+]([O-])c1ccc(C=Nc2ccc(Cl)cc2Cl)s1` stands -0.13%.
Under `C=CCOc1cccc(CNn2cn[nH]c2=S)c1` stands -3.4%; under `O=S(=O)(N1CCOCC1)N1CCN(c2ccccc2F)CC1`, 20.7% (active); under `NC(=O)COc1ccc(/C=N/NC(=O)C2CCCN2S(=O)(=O)c2ccc(Cl)cc2)cc1` (stereo not given), 0.72%.
Regarding `COC(=O)c1ccc(CSc2ccc3nnc(-c4ccccc4)n3n2)o1`, the inhibition is -1.52%.
On to `CCCc1nnc(NC(=O)c2cccs2)s1`, for which the inhibition is -2.26%.
Under `Cc1cc(C)nc(SC(C)C(=O)N/N=C/c2cccs2)n1` (stereo not given) stands 2.66%.
Turning to `CCOC(=O)C1=C(c2ccccc2)O/C(=C(/C(=O)OC)C(F)(F)F)S1`, the inhibition is -6.59%.
`C=CCc1ccc(OCCOc2cccc(/C=N/n3cnnc3)c2)c(OC)c1`: the inhibition was -1.42%.
On to `COc1ccc(C2=NO[C@@H]3C(=O)N(Cc4ccccc4)C(=O)[C@H]23)cc1OC`, for which the inhibition was 7.58%.
For `CC(C)CNC(=S)NNC(=O)c1nn(C)cc1Cl` the value was 7.68%; for `O=P(O)(CP(=O)(c1ccccc1)c1ccccc1)c1ccccc1O`, 4%.
On to `COC(=O)c1ccc(S(=O)(=O)N2CCC(c3nc4ccccc4o3)CC2)cc1`, for which the inhibition was 2.06%.
As for `Cc1ccc(-c2nn(-c3ccccc3)cc2/C=N/NC(=O)c2ccc3c(c2)OCO3)cc1`, the inhibition was -6.96%.
`c1ccc(-n2nc3ccccc3n2)cc1`: the inhibition was 1.16%.
For `Nc1nc(C23CC4CC(CC(C4)C2)C3)cs1`, the inhibition was -1.67%.
Take `O=C(CN1CCN(c2ccc(Cl)cc2)CC1)N1CCCC1`: the inhibition was 4.82%.
Consider `COC(=O)c1cccc(N(C(=O)c2ccco2)C(C(=O)NC2CCCC2)c2ccco2)c1` (stereo not given), for which the inhibition was -2.29%.
Under `CCCCc1nnc(NC(=O)CSc2nc(C)cc(=O)[nH]2)s1` stands 0.99%; under `CCC(C)(C(=O)NC1CCCCC1)N(C)C(=O)c1ccc2c(c1)OCO2` (stereo not given), 3.83%.
Turning to `Cc1c(NC(=O)/C=C/C(=O)O)cccc1[N+](=O)[O-]`, the inhibition was -6.42%.
Regarding `O=C(NC1CC1)c1ccc2c(c1)NC(=O)c1ccccc1S2`, the inhibition is 0.56%.
`O=c1c2ccccc2nc2n1C1(CCCCC1)Cc1ccccc1-2`: the inhibition is 6.44%.
`COc1ccc2c(c1)C(C)=CC(C)(C)N2C(=O)Nc1ccccc1`: the inhibition was 6.35%.
`Clc1ccc(COn2c(-c3ccc(Cl)cc3Cl)nc3ncccc32)cc1`: the inhibition is 1.17%.
For the compound `O=C(OCN1C(=O)c2ccccc2C1=O)/C(=C\c1ccco1)NC(=O)c1ccccc1`, the inhibition is -9.89%.
`O=C1Nc2cc(Cl)c(Cl)cc2N(O)N1c1cc(Cl)cc(Cl)c1`: the inhibition is 2.41%.
For `Cc1cc(N)n2nc(-c3ccc(C(C)(C)C)cc3)cc2n1`, the inhibition is -2.84%.
Turning to `CCOc1cc(N2CCOCC2)c(OCC)cc1NC(=O)COc1cccc2cccnc12`, the inhibition was 17.3% (active).
Regarding `CCCCNC(=S)NNC(=O)c1cc(C)on1`, the inhibition was -0.6%.
For `O=C1c2ccccc2C(=O)N1CCCc1nc(-c2ccccc2)no1` the value was 5.53%; for `O=C(C1=C(O)C(=O)N(Cc2ccccc2)C1c1ccco1)c1ccco1` (stereo not given), -8.37%.
On to `COC(=O)c1cc(OC)ccc1-c1ccc(OC)cc1`, for which the inhibition is -6.72%.
For `CC(C)(C)n1nnnc1C(c1ccc(Cl)cc1)N1CCSCC1` (stereo not given), the inhibition was 3.05%.
In the case of `Cc1ccsc1/C=C1\SC(N2CCOCC2)=NC1=O`, the inhibition is -4.07%.
Under `O=C(N/N=C\c1cccc(Br)c1)c1ccccc1-n1cccc1` stands 1.13%; under `COc1ccc(CCNC(=O)COC(=O)c2ccc[nH]c2=O)cc1`, -5.04%; under `CCOCc1nnc(NC(=O)CSc2ccc(C)cc2)s1`, 1.51%.
Under `O=C(ON=C1CCN(S(=O)(=O)c2ccccc2)CC1)c1ccc(Cl)cc1` stands -2.79%; under `CCCc1noc2c1/C(=N\O)CCC2`, 7.69%; under `COC(=O)Cc1cc(=O)oc2c(C)c(O)ccc12`, -7.76%.
Regarding `O=C(Nc1cccc2ccccc12)N1CCN(Cc2ccc3c(c2)OCO3)CC1`, the inhibition is 0.42%.
Turning to `CC1=CC(C)(C)Nc2ccc(OC(=O)C(Cc3ccccc3)N3C(=O)C4CCCCC4C3=O)cc21` (stereo not given), the inhibition was -0.93%.
For the compound `CCOC(=O)c1c(NC(=O)CCCN2CCOCC2)sc2c1CC(C)(C)OC2`, the inhibition was 7.6%.
Regarding `CCc1cccc2c(C=C(C#N)C#N)cn(CC(=O)N3CCCCC3)c12`, the inhibition is -0.37%.
Regarding `O=C(CSCc1ccc([N+](=O)[O-])cc1)NCCSCc1ccccc1`, the inhibition was 4.49%.
For `COc1ccc(NC(=O)NC2CC3CCCC(C2)N3Cc2ccccc2)cc1` (stereo not given) the value was -5.24%; for `O=C(Nc1cccc(NC(=O)c2ccco2)c1)c1cnccn1`, -6.85%.
Regarding `CC(=O)Nc1cccc(/C(C)=N/NC(=O)c2ccccc2Cl)c1`, the inhibition was 2.34%.
`CCOC(=O)c1c(NC(=O)/C=C/c2ccco2)sc(C)c1C`: the inhibition is 0.57%.
Under `CCOc1ccc(NC(=O)CCS(=O)(=O)c2ccc3c(c2)CCCN3C(=O)CC)cc1` stands 8.53%.
For `O=C(CNC(=O)c1cc2c(s1)CCC2)Nc1ccccc1Br` the value was -5.12%; for `COc1ccc(-c2csc3nc(-c4ccccc4F)oc(=O)c23)cc1OC`, -10.2%; for `O=c1nc(N2CCOCC2)nc2n1CCO2`, -6.76%.
In the case of `CCn1cc(C(=O)N/N=C(/C)c2ccc(F)cc2)c(=O)c2cc(F)c(N3CCCC3)cc21`, the inhibition was 5.77%.
Regarding `CCOCCn1c(C(C)C)nc2ccccc21`, the inhibition was 0.96%.
For `O=S(=O)(NN=C1CCCCCCC1)c1ccc(Br)cc1`, the inhibition is 5.67%.
Take `CC1CCC2(CC1)NC(=O)N(CC(=O)c1cccn1C)C2=O` (stereo not given): the inhibition is 4.98%.
For `COC(=O)c1ccc(C2C(Oc3ccccc3C)C(=O)N2CCc2ccc(OC)c(OC)c2)cc1` (stereo not given) the value was -5.62%; for `Cc1ccc(CCN2CC(C(=O)O)CC2=O)cc1` (stereo not given), -3.41%; for `Cn1c(CO)cnc1SCc1ccccc1`, 3.71%.
With `Oc1ccccc1/C=N/n1c(-c2cccs2)n[nH]c1=S`, the inhibition was 15.8% (active).
Regarding `COC(=O)/C(=C\Nc1ccccc1)NC(=O)c1ccc(Cl)cc1Cl`, the inhibition was 2.49%.
`CCN1CCC(=NNC(=O)c2ccc(C)c([N+](=O)[O-])c2)CC1`: the inhibition is 8.39%.
For `O=C(C1=C(O)C(=O)N(Cc2ccccc2)C1c1cccnc1)c1ccco1` (stereo not given) the value was 27% (active).
For `CCOc1ccc(Nc2nc(Cc3nnc(SCC(=O)c4ccc(C)cc4)o3)cs2)cc1`, the inhibition was 2.63%.
With `COc1ccc(N(CC(=O)NC2CCCCC2)C(=O)CNC(=O)c2ccco2)c(OC)c1`, the inhibition is 0.8%.
As to `O=C(COc1ccc(Cl)cc1)N1CCN(S(=O)(=O)c2ccc(Cl)cc2)CC1`, the inhibition is 0.78%.
Regarding `Cc1ccc(N2C(=O)CC(Sc3ncn[nH]3)C2=O)cc1` (stereo not given), the inhibition is 0.58%.
As for `O=C(Nc1ccccc1[N+](=O)[O-])C1C(c2ccccc2)=C1c1ccccc1`, the inhibition was 2.26%.
For the compound `C=C(C)CNC(=S)/N=c1\scc(C)n1CC`, the inhibition is -8.88%.
Regarding `CCOc1cc(NC(=O)c2cnccn2)c(OCC)cc1NC(=O)c1ccc(C)cc1`, the inhibition was -6.39%.
For `O=C(CSC1=Nc2ccccc2C2=NC(CC(=O)NCc3ccco3)C(=O)N12)NCc1ccco1` (stereo not given) the value was -6.96%; for `CCOC(=O)c1sc(C)c2c1NC(C)(c1cccc3ccccc13)NC2=O` (stereo not given), 13.2%; for `CCc1c(-c2ccccc2)nc(N)c(C#N)c1-c1cccs1`, -6.33%.
